ssDAF-12 act: S. stercoralis DAF-12 activation, primary screen. HEK293 ssDAF-12/GRIP1 lit1-tk-luc reporter, luminescence; % of 3 µM dafachronic acid response. activation, % at 6.8 µM. actives 1% (n = 370,000);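 active = activation above the mean over all tested compounds plus 3 SD, cut at about 0.9% in these data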;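 also: 0% = DMSO-only wells and 100% = 3 µM delta7-dafachronic acid wells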
SMARCA2 activ: SMARCA2 function activation, primary screen | MG213 cells, MMTV-luciferase reporter, dexamethasone, overnight | activation, % at 9.1 µM | actives 1% (n = 370,000); in the data active = activation above about 7.8%;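 also: 0% = vehicle wells and 100% = reference activator wells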
hcDAF-12 act: activates DAF-12 receptor from parasite H. contortus. activation, % at 6.8 µM. AID 652067. actives 1.4% (n = 370,000). HEK293 hcDAF-12 lit1-tk-luc reporter, luminescence; 0% DMSO, 100% Δ7-dafachronic acid;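 active = activation above the mean of all tested compounds plus 3 SD, cut at about 5.5% in these data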;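 also: 100% = response to 3 µM Δ7-dafachronic acid high control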
DAX1 inh-1: inhibits human nuclear receptor DAX1. HEK293 Gal4-DAX1 luciferase reporter, luminescence. inhibition, % at 6.75 µM. actives 0.99% (n = 340,000);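 active = inhibition above the mean over all tested compounds plus 3 SD, cut at about 4.2% in these data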;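 also: 0% = DAX1-transfected cells with DMSO and 100% = empty-vector control cells with DMSO; inhibition shows as a rise in luminescence from relieved DAX1 repression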
Target sequence (P51843 207-470 limits assumed): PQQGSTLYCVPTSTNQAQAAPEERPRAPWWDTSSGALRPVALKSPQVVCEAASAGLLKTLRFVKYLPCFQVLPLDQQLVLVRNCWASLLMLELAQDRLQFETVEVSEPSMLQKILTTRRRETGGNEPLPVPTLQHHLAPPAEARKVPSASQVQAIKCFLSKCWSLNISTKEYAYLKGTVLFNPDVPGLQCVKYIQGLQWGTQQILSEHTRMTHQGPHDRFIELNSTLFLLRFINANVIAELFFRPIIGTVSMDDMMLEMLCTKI
DAX1 inh-2: blocks DAX1 repression of SF-1 activated StAR promoter | inhibition, % at 6.8 µM | HEK293T StAR-luciferase reporter, SF-1/DAX-1 repression relief | actives 1.1% (n = 370,000);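 active = inhibition above the mean over all tested compounds plus 3 SD, cut at about 3.6% in these data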;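 also: 0% = DAX-1 cells with DMSO and 100% = cells lacking DAX-1 with DMSO; higher inhibition means more luminescence from relief of DAX-1 repression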
hgDAF12 agonist: activates the H. glycines DAF-12 receptor ligand-binding domain. actives 1.8% (n = 370,000). AID 687014. HEK293 GAL4-hgDAF12 UAS-luciferase reporter, agonist luminescence; normalized to butyrate control. activation, % at 6.8 µM;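 active = activation above a cutoff set at the mean of all screened compounds plus 3 SD, cut at about 10% in these data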;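 also: 0% = DMSO wells and 100% = sodium butyrate wells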
hgDAF12 conf: confirmation of H. glycines DAF-12 agonists; shares compounds with hgDAF12 agonist; HEK293 GAL4-hgDAF12 luciferase reporter, agonist mode; percent of butyrate response; activation, % at 6.8 µM; actives 80% (n = 3,300);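 active = mean activation over triplicate wells above the hit cutoff derived from the earlier primary screen, cut at about 11% in these data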;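 also: 0% = DMSO low control and 100% = 2 mM sodium butyrate high control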
LXRb DAF12 ctr: LXR-beta agonism as DAF-12 counter-screen. shares compounds with hgDAF12 agonist. HEK293 Gal4-LXR luciferase reporter, 24 h. activation, % at 6.8 µM. 3,300 tested, under 10 active. AID 743051;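 active = mean activation of the triplicate above a set limit carried over from the primary screen, none filed active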
* marks the source's active call; other numbers are inactive results. Sampled rows, rich in hits. Any-hit rate of the full collection: about 4.8%.

For Cc1cccc(NC(=O)Cc2noc3ccccc23)c1 the results were ssDAF-12 act -1, SMARCA2 activ 4, hcDAF-12 act 3, DAX1 inh-1 3, DAX1 inh-2 1 and hgDAF12 agonist 6.
For CC(C)Cc1nc2oc3c(N4CCN(CCO)CC4)ncnc3c2c2c1CCCC2 the results were ssDAF-12 act -2, SMARCA2 activ 0, hcDAF-12 act -2, DAX1 inh-1 0, DAX1 inh-2 -1 and hgDAF12 agonist -2.
Screening O=c1cc(-c2ccccc2)oc2ccc(O)cc12 returned ssDAF-12 act -1, SMARCA2 activ 4, hcDAF-12 act 3, DAX1 inh-1 7.8*, DAX1 inh-2 2, hgDAF12 agonist 17*, hgDAF12 conf 14* and LXRb DAF12 ctr 1.
O=c1[nH]cnc2cc(-c3ccccc3)sc12 was read as ssDAF-12 act -1, SMARCA2 activ 4, hcDAF-12 act 1, DAX1 inh-1 0, DAX1 inh-2 2, hgDAF12 agonist 13*, hgDAF12 conf 11* and LXRb DAF12 ctr 0.
`O=C(N/N=C/c1ccc(F)cc1)c1ccc(Br)cc1` gave ssDAF-12 act -2, SMARCA2 activ 6, hcDAF-12 act -2, DAX1 inh-1 1, DAX1 inh-2 0 and hgDAF12 agonist 2.
`COc1ccc(NC(=O)CN(C)C(=O)c2ccc3c(c2)NC(=O)CS3)cc1` gave ssDAF-12 act -2, SMARCA2 activ 2, hcDAF-12 act -1, DAX1 inh-1 1, DAX1 inh-2 -1 and hgDAF12 agonist 1.
Screening Cc1ccc(NC(=O)CN2C(=O)NC(Cc3ccccc3)C2=O)cc1Cl (stereo not given) returned ssDAF-12 act -2, SMARCA2 activ -1, hcDAF-12 act -1, DAX1 inh-1 1, DAX1 inh-2 2 and hgDAF12 agonist -1.
Nc1nc2ccc(C(=O)NCCOC(=O)C3CCCCC3)cc2s1 was read as ssDAF-12 act -2, SMARCA2 activ -1, hcDAF-12 act -2, DAX1 inh-1 1, DAX1 inh-2 1 and hgDAF12 agonist -2.
Screening Cc1ccc(C(=O)Nc2ccc(SC(F)F)cc2)s1 returned ssDAF-12 act -1, SMARCA2 activ -1, hcDAF-12 act 5, DAX1 inh-1 2, DAX1 inh-2 4.2*, hgDAF12 agonist 20*, hgDAF12 conf 13* and LXRb DAF12 ctr 1.
Cc1nn(C(=O)c2cccs2)c(N)c1-c1ccccc1 was read as ssDAF-12 act -1, SMARCA2 activ 5, hcDAF-12 act 5, DAX1 inh-1 3, DAX1 inh-2 3.7*, hgDAF12 agonist 15*, hgDAF12 conf 17* and LXRb DAF12 ctr 0.
`O=C(Nc1nc2cc3c(cc2s1)OCO3)c1ccco1` gave ssDAF-12 act 0, SMARCA2 activ 1, hcDAF-12 act 5, DAX1 inh-1 -5, DAX1 inh-2 4, hgDAF12 agonist 19*, hgDAF12 conf 9 and LXRb DAF12 ctr 1.
Screening Fc1cc(Cl)cc2ccc(-c3ccccc3)nc12 returned ssDAF-12 act 1, SMARCA2 activ 5, hcDAF-12 act 3, DAX1 inh-2 2, hgDAF12 agonist 15*, hgDAF12 conf 9 and LXRb DAF12 ctr 0.
COc1ccc(/C(C)=N/N2C(C)CCCC2C)c(OC)c1 (stereo not given) was read as ssDAF-12 act -1, SMARCA2 activ 1, hcDAF-12 act -1, DAX1 inh-1 0, DAX1 inh-2 0 and hgDAF12 agonist 3.
Screening Cc1cccc(NC(=O)c2cc(NC(=O)c3ccco3)ccc2N2CCCCC2)c1 returned DAX1 inh-1 0.

Screening results as filed in PubChem BioAssay.
